Assay outcomes from PubChem BioAssay.
Hits are enriched below; roughly 28% of the tested compounds scored in any of these assays.
CYP2C19 inh: blockers of cytochrome P450 2C19 activity – biochemical, luminescence, ADME assay, primary screen. P33261. CYP2C19 Supersomes, luciferin-H EGE luminescence, 30 min. inhibition, % at 5 µM. 96,000 tested, 21% active;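 active means CYP2C19 inhibition above a set limit at 5 µM in the primary screen, cut at about 50% in these data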;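 further: plate controls were negative control wells for no effect and 2.5 mM tranylcypromine positive control for full effect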
Plk1 PBD FP: Plk1 polo box domain binding inhibitors, primary screen, biochemical, fluorescence polarization; Serine/threonine-protein kinase PLK1 (Homo sapiens), P53350; Plk1 PBD phosphopeptide binding; inhibition, %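 (tested at about 20 µM)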; 97,000 tested, 0.13% active; AID 693, 2007; in the data active means inhibition above about 34%, passing the limit was not always enough
Target sequence (P53350 whole entry, looked up, the tested form may be a part): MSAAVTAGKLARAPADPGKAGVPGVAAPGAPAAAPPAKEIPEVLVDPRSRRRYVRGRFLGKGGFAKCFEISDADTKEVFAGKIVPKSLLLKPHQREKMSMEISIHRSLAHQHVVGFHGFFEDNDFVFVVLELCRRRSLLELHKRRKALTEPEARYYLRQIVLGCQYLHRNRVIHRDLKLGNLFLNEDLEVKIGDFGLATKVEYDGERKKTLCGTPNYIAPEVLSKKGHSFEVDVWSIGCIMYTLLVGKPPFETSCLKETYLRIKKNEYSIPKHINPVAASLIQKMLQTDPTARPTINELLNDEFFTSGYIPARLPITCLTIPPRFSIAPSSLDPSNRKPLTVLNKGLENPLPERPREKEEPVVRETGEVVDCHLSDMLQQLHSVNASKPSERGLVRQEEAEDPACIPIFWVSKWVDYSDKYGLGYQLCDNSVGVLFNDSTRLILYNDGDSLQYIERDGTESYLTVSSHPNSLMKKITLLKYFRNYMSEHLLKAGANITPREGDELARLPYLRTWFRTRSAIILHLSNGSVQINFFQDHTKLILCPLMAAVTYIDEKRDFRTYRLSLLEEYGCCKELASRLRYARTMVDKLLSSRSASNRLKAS
PLK1 inh: human PLK1 kinase inhibitors, primary screen, biochemical, TR-FRET; Serine/threonine-protein kinase PLK1 (Homo sapiens), P53350; recombinant PLK1 kinase, TR-FRET peptide phosphorylation; inhibition, % at 10 µM; 97,000 tested, 0.53% active; AID 619, 2007;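 active means inhibition of 50% or more in the single-concentration screen; inactive means inhibition below 50%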;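 further: 0% = DMSO max control and 100% = H-89 dihydrochloride min control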
CYP2C19 act: human CYP2C19 activators, primary screen, biochemical, luminescence; Cytochrome P450 2C19 (Homo sapiens), P33261; recombinant CYP2C19, luciferin-H EGE luminescence; stronger effect = higher value; 0 = fully inhibited enzyme, 1 = untreated enzyme; activation factor at 5 µM; 96,000 tested, under 10 active; AID 1025, 2008;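 active means activation factor of at least 2 at 5 µM in the primary screen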;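 further: 0 = wells with 2.5 mM tranylcypromine and 1 = vehicle-only wells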
CYP2C9 activ: human CYP2C9 activators, primary screen, biochemical, luminescence; activation factor at 5 µM; 96,000 tested, 1.4% active; recombinant CYP2C9, luciferin-H conversion; stronger effect = higher value; factor 1 = untreated enzyme, 0 = blocked;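 active means activation factor of 2 or more for CYP2C9 at a 5 µM dose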;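 further: 0 = sulfaphenazole-blocked wells and 1 = vehicle-only wells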
CYP2C9 inhib: blockers of cytochrome P450 2C9 activity – biochemical, luminescence, ADME assay, primary screen | P11712 | CYP2C9 Supersomes, luciferin-H conversion | inhibition, % at 5 µM | 96,000 tested, 20% active;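 active means blocking of liver enzyme CYP2C9 beyond about 50% at 5 µM, limit read from the data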
* = called active by the depositor; x = not tested or not shown.

SMILES	CYP2C19 inh	Plk1 PBD FP	PLK1 inh	CYP2C19 act	CYP2C9 activ	CYP2C9 inhib
CCCS(=O)(=O)N1CCN(C(=O)c2cc(OC)cc(OC)c2)CC1	70.8*	0.8	-8.9	0.3	0.9	10.6
COCCn1c(C)cc(C(=O)CSc2n[nH]c(N)n2)c1C	7.5	-0.8	-5.2	0.9	1.9	-85.7
COC(=O)c1cccc2c1-c1ccccc1/C2=N/O	58.8*	-21.4	-5.3	0.4	0.2	84.5*
COc1ccc(-c2nc(CSCC(=O)N3CCN(C4CCCCC4)CC3)c(C)o2)cc1OC	x	-7.8	-20.2	x	x	x
CC(=O)NCCCc1nc2ccccc2n1Cc1ccc(C)cc1	22.5	9.1	-9.7	0.8	0.5	48.7
Cc1ccc(OCc2nc(-c3ccccn3)no2)c(Br)c1	83.5*	-28.1	-8.3	0.2	0.7	30.7
CC1CCCN(c2nc3c(c(=O)n(C)c(=O)n3C)n2CCSc2nc3ccccc3o2)C1 (stereo not drawn)	36.1	16.5	-5.7	0.6	0.5	51.2*
CCCCCn1c2nc3ccccc3nc2c2c(=O)n(CC3CCCO3)c(C)nc21 (stereo not drawn)	13.0	x	x	0.9	0.3	74.4*
CCOc1ccccc1-n1c(SCC(=O)NC2CCCC2)nnc1-c1ccoc1C	67.7*	5.7	-13.6	0.3	0.3	74.4*
Cc1cc(C(=O)CSc2nc(N)cc(N)n2)c(C)n1CCc1ccc(F)cc1	75.9*	-2.1	-10.2	0.2	0.5	53.3*
C#CCSc1nnc(-c2ccccc2)c(=O)[nH]1	6.5	-4.7	-2.9	0.9	0.4	55.6*
COc1cc(C(=O)NCCOc2cccc(C)c2)c(Br)c(OC)c1OC	51.7*	24.4	1.7	0.5	1.2	-19.1
Cc1cc2cc(CNC(=O)Nc3ccccc3)ccc2n1C	x	4.0	-12.4	x	x	x
CCN(C1CCCCC1)S(=O)(=O)c1ccc(OC)c(C)c1	75.4*	-25.5	-1.5	0.2	2.1*	-109.0
CN(C)CC(C)(C)CNS(=O)(=O)c1cccc(Cl)c1Cl	76.8*	-13.5	-1.7	0.2	0.7	32.5
Cc1occc1-c1nnc(SCc2nnc(-c3ccc(Cl)cc3)o2)n1C	x	-7.8	-8.1	x	x	x
CC(=O)Nc1ccc(S(=O)(=O)N2CCN(C(C)CCc3ccccc3)CC2)cc1 (stereo not drawn)	49.5	15.8	-23.8	0.5	0.4	55.5*
CC(C)C(=O)NC(NC(=S)Nc1cccc2cccnc12)C(Cl)(Cl)Cl (stereo not drawn)	45.8	3.5	-2.8	0.5	0.2	83.8*
COc1ccc(CCNC(=O)CSc2nnc(CNc3ccc(Cl)cc3)o2)cc1OC	x	-8.3	-11.6	x	x	x
Cc1ccc(-c2ccc(CCC(=O)O)n2Cc2ccco2)cc1	31.9	0.5	-26.3	0.7	0.4	56.7*
COc1ccc(CSc2nnc(Cc3sc(-c4ccccc4)nc3-c3ccccc3)o2)cc1	6.0	-3.3	-11.7	0.9	0.3	67.3*
COc1ccccc1OCC(O)CN1C(=O)NC(C)(C)C1=O (stereo not drawn)	49.7	-6.6	-13.1	0.5	0.6	36.2
CCOc1ccc(NC(=O)C2CC=CCC2C(=O)O)cc1 (stereo not drawn)	-8.2	7.2	-4.3	1.1	1.1	-7.8
c1ccc(CCc2nc(-c3ccccc3)no2)cc1	13.1	-3.6	-7.3	0.9	1	3.2
CCCc1[nH]nc2c1C(c1ccc(O)cc1OCC)C(C#N)=C(N)O2 (stereo not drawn)	76.0*	-10.9	2.5	0.2	0.5	53.2*
Cc1ccccc1NCCNc1ccccc1C	82.8*	-2.2	-2.6	0.2	0.8	23.4
COCCN1Cc2cccc(C(=O)Nc3cc(C)cc(C)c3)c2C1=O	-0.6	-23.3	-7.1	1	0.6	38.4
CC(C(=O)O)C1SC(=O)NC1=O (stereo not drawn)	-15.1	17.1	-6.4	1.2	1	0.8
CCNc1nc2[nH]c(=O)c3c(c2s1)OC(N)=C(C#N)C3c1ccc(C)cc1 (stereo not drawn)	-1.6	-19.2	-18.1	1	0.9	12.9
Cn1cnnc1SCC(=O)NCCc1ccccc1	23.1	-23.0	5.6	0.8	1.1	-7.3
